Experimental findings from PubChem BioAssay (NCATS) are described below.

Results filed as inconclusive are left out. Values without a mark were called inactive. The source made the active and inactive calls. Calls come from the whole dose curve; as a rule, active = well fitted curve in the direction sought with a large enough effect; inconclusive = small, poorly fitted or top-dose-only effect, or another doubt; inactive = no such curve, though single readings can be large; an effect the other way counts as inactive or inconclusive.

The test system of one assay is WaGa. Briefly: qHTS assay to identify novel small-molecules to repurpose for Merkel cell carcinoma treatment (AID 1296009). Note: nearly all actives have a fitted effect of over 60% in size. The conditions noted are these: MCC and control cell lines, CellTiter-Glo viability, 72 h; series mostly up to 46 µM. In outline:
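After compound transfer in DMSO, plates were kept 72 hr at 37 degree celsius. Luminescent ATP signal from CellTiter-Glo served as viability measure, normalized against DMSO and no-cell controls.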
A general note: qHTS replaces the single test concentration by a dilution series.

A further assay relates to C33A. Briefly: Primary qHTS to identify gynecologic anti-cancer compounds using libraries of approved drugs and bioactive compounds (AID 1345084). Note: nearly all actives have a fitted effect of over 55% in size. The note with it: Gynecologic cancer cell panel viability, ATPlite luminescence, 48 h; series mostly up to 57.5 µM. Summed up:
(§1)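 In this quantitative HTS, cell killing is estimated from loss of ATP-dependent luciferase light. Cells see five compound concentrations over a 48 h exposure.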

The subject of the next assay is CAOV3. The assay is described as above. The note with it: Gynecologic cancer cell panel viability, ATPlite luminescence, 48 h; series mostly up to 57.5 µM. Summed up: as §1
Another assay relates to CASKI. Described as above. The note with it: Gynecologic cancer cell panel viability, ATPlite luminescence, 48 h; series mostly up to 57.5 µM. Summed up: as §1
(ATP-based viability assays read luminescence as a measure of living cells.)

A further assay concerns Es-2. The description is as above. The conditions noted are these: Gynecologic cancer cell panel viability, ATPlite luminescence, 48 h; series mostly up to 57.5 µM. Summed up:
as §1

The subject of another assay is HeLa. The assay is described as above. The conditions noted are these: Gynecologic cancer cell panel viability, ATPlite luminescence, 48 h; series mostly up to 57.5 µM. Summed up:
as §1

Another assay concerns Hek293T. The assay is described as above. The note with it: Gynecologic cancer cell panel viability, ATPlite luminescence, 48 h, control line for the selectivity index; series mostly up to 57.5 µM. Summed up:
as §1

A further assay relates to JEG-3. Described as above. The note with it: Gynecologic cancer cell panel viability, ATPlite luminescence, 48 h; series mostly up to 57.5 µM. In outline:
as §1

The subject of another assay is OV90. Described as above. The conditions noted are these: Gynecologic cancer cell panel viability, ATPlite luminescence, 48 h; series mostly up to 57.5 µM. Summed up:
as §1

The next assay has as its system PA-1. The assay is described as above. The note with it: Gynecologic cancer cell panel viability, ATPlite luminescence, 48 h; series mostly up to 57.5 µM. Summed up:
as §1

The next assay relates to SKOV3. Described as above. The note with it: Gynecologic cancer cell panel viability, ATPlite luminescence, 48 h; series mostly up to 57.5 µM. In outline: as §1
For a further assay, the system named is Tov-21-G. The assay is described as above. The conditions noted are these: Gynecologic cancer cell panel viability, ATPlite luminescence, 48 h; series mostly up to 57.5 µM. Summed up: as §1
The next assay has as its system Tov112D. The assay is described as above. The note with it: Gynecologic cancer cell panel viability, ATPlite luminescence, 48 h; series mostly up to 57.5 µM. Summed up:
as §1

Assay [1] can be described thus: Drug repurposing screens with cells derived from glioblastoma tumor samples (AID 1345199). Note: nearly all actives have a fitted effect of over 40% in size. Note: potency is the fitted concentration of half-maximal effect. The conditions noted are these: GBM patient neurospheres viability, ATP luminescence, 48 h. Summed up: (§2)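 Four patient lines of CD133+ GBM neurospheres were screened at several concentrations; hits were retested in those lines plus three slower-growing GBM lines, using 48-hour treatment and ATP-based viability.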

Another assay relates to astro. The description is as above. The conditions noted are these: viability, ATP luminescence, 48 h; series mostly up to 45.9 µM. Summed up: as §2
Setting [2] is: at 45.9 µM (top of the series), tumour line B.
Where [3] appears, read: at 45.9 µM (top of the series), tumour line D.
The mark [4] stands for this setting: at 46 µM (top of the series), tumour line A.
% is set by controls: 0 for no effect and ±100 for the full control effect.

`CC(Cc1ccccc1)NCCn1cnc2c1c(=O)n(C)c(=O)n2C` (centres undefined): the Potency result with WaGa, in the assay with C33A, in the assay with Es-2, in the assay on HeLa, with OV90 and in the assay on PA-1 was “inactive” in each case. Also, the Potency entry in the assay on Tov-21-G and in the assay on Tov112D was “inactive” in each case. Moreover, the result in the assay with CAOV3, with CASKI, in the assay on Hek293T, in the assay on JEG-3 and in the assay with SKOV3 was inactive. Further, the activity, negative = cell killing in assay [1] (at 91.6 µM (top of the series), tumour line B) is -19.2%. Besides, the Potency in assay [1] (tumour line A) was 31.6 µM (active).
Regarding `CCC1(CC)C(=O)C=CNC1=O`, the Potency result in the assay with WaGa, with C33A, in the assay with Es-2, in the assay on HeLa, in the assay on OV90 and in the assay on PA-1 was “inactive” each time. Further, the Potency entry with Tov-21-G, in the assay on Tov112D and in the assay with astro was “inactive” in each case. Besides, the result with CAOV3, in the assay with CASKI, in the assay on Hek293T, in the assay on JEG-3 and with SKOV3 was inactive. The figures for the activity, negative = cell killing in assay [1] (setting [2]), in [1] (setting [3]) and in assay [1] (setting [4]) were -5.96%, -8.64% and -23.7%, respectively.
For `c1ccc2c(c1)sc1ccccc12`, the Potency result with WaGa, with C33A, with Es-2, with HeLa, in the assay with OV90 and in the assay on PA-1 was “inactive” each time. The Potency entry in the assay with Tov-21-G, with Tov112D and with astro was “inactive” throughout. For the same molecule, the call with CAOV3, with CASKI, in the assay on Hek293T, in the assay on JEG-3 and in the assay on SKOV3 was inactive. The activity, negative = cell killing in [1] (setting [2]) was -12.7%; in [1] (setting [3]), -8%; in [1] (setting [4]), -9.49%.
On to `c1ccc(CN2CCNCC2)cc1`, for which the Potency result with WaGa, in the assay with C33A, in the assay on Es-2, in the assay on HeLa, in the assay on OV90 and in the assay on PA-1 was “inactive” in each case. For the same molecule, the Potency entry in the assay on Tov-21-G and with Tov112D was “inactive” throughout. In addition, the result in the assay with CAOV3, in the assay with CASKI, in the assay on Hek293T, with JEG-3 and in the assay on SKOV3 was inactive. The activity, negative = cell killing in [1] (at 194 µM (top of the series), tumour line B) was 7.52%; in assay [1] (at 194 µM (top of the series), tumour line D), -7.34%. The Potency in assay [1] (tumour line A) is 126 µM (active).
As for `CC[N+]1(CC)CCC(OC(=O)C(O)(c2ccccc2)c2ccccc2)C1` (centres undefined), the Potency result in the assay on WaGa, in the assay with C33A, in the assay on Es-2, in the assay with HeLa, in the assay with OV90 and with PA-1 was “inactive” each time. The Potency entry in the assay with Tov-21-G and with Tov112D was “inactive” in each case. For the same molecule, the outcome with CAOV3, in the assay on CASKI, in the assay with Hek293T, with JEG-3 and in the assay on SKOV3 was inactive.
Regarding `O=[N+]([O-])O[C@H]1CO[C@H]2[C@@H]1OC[C@H]2O[N+](=O)[O-]`, the Potency result with WaGa, with C33A, in the assay with Es-2, with HeLa, with OV90 and in the assay with PA-1 was “inactive” throughout. The Potency result in the assay on Tov-21-G and in the assay with Tov112D was “inactive” in each case. In addition, the molecule was called inactive in the assay with CAOV3, in the assay on CASKI, in the assay with Hek293T, with JEG-3 and in the assay with SKOV3. Also, the activity, negative = cell killing in [1] (setting [2]) was -6.92%; in assay [1] (setting [3]) it was 3.62%; in [1] (setting [4]) it was -13.3%.
Consider `Clc1ccccc1N1CCNCC1`, for which the Potency result in the assay with WaGa, in the assay with C33A, in the assay on Es-2, in the assay with HeLa, with OV90 and in the assay on PA-1 was “inactive” in each case. For the same molecule, the Potency result in the assay with Tov-21-G and in the assay with Tov112D was “inactive” throughout. Moreover, the molecule was called inactive in the assay on CAOV3, in the assay on CASKI, in the assay with Hek293T, in the assay with JEG-3 and with SKOV3.
`COc1cccc([C@@]2(O)CCCC[C@@H]2CN(C)C)c1`: the Potency entry in the assay with WaGa, with C33A, in the assay on Es-2, in the assay on HeLa, with OV90 and in the assay on PA-1 was “inactive” in each case. The Potency entry in the assay on Tov-21-G, in the assay with Tov112D and in the assay on astro was “inactive” in each case. Further, the molecule was called inactive in the assay on CAOV3, with CASKI, in the assay with Hek293T, in the assay on JEG-3 and in the assay on SKOV3. Besides, the activity, negative = cell killing is -5.81% in assay [1] (setting [2]), 6.21% in [1] (setting [3]) and -29.2% in assay [1] (setting [4]).
